Measured values reported in PubChem BioAssay (NCI).
Compounds without any hit were thinned out: in the full panel of roughly 83,000, 20% have a hit.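 Plates (96-well) were seeded with cells, treated with compound at one concentration, and incubated for 48 hours before percent growth was determined.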 A number with no mark means an inactive call. Activity calls are given as the source filed them. How the source made its calls: active means growth percent below 10; inactive means the rest.

Columns and labels:
Assay in all cases: NCI-60 one-dose screen, 48 h (100 = growth as untreated, 0 = no growth, -100 = all killed)
Details in all cases: 10 µM unless noted
NCI-H23 lung = system: NCI-H23 lung
NCI-H226 lung = system: NCI-H226 lung
NCI-H322M lung = system: NCI-H322M lung
HOP-62 NSCLC = system: HOP-62 NSCLC
NCI-H460 lung = system: NCI-H460 lung
HOP-92 NSCLC = system: HOP-92 NSCLC
NCI-H522 lung = system: NCI-H522 lung
A549/ATCC NSCLC = system: A549/ATCC NSCLC
786-0 renal = system: 786-0 renal
COLO 205 colon = system: COLO 205 colon

| SMILES | growth (NCI-H23 lung) | growth (NCI-H226 lung) | growth (NCI-H322M lung) | growth (HOP-62 NSCLC) | growth (NCI-H460 lung) | growth (HOP-92 NSCLC) | growth (NCI-H522 lung) | growth (A549/ATCC NSCLC) | growth (786-0 renal) | growth (COLO 205 colon) |
| --- | --- | --- | --- | --- | --- | --- | --- | --- | --- | --- |
| COc1ccc2[nH]c(C(=O)N3CCN(C(=O)OCc4ccc5c(Cl)cc(Cl)c(O)c5n4)CC3)cc2c1 | -85.8% (active) | -4.54% (active) | 29.1% | -61.5% (active) | -58.9% (active) | -65.4% (active) | -70.8% (active) | -68% (active) | -91.7% (active) | -81.6% (active) |
| O=C1/C(=C/c2cccc(F)c2)CN(C(=O)C(Cl)Cl)C/C1=C\c1cccc(F)c1 | -75.3% (active) | 0.29% (active) | -44.1% (active) | -25.8% (active) | -63% (active) | -58% (active) | -80.3% (active) | -28.7% (active) | -77% (active) | -60% (active) |
| CCCCCC(/C=N\NC(=S)N/N=C/C(=C/c1ccccc1)CCCCC)=C\c1ccccc1 | 70.6% | 89.8% | 61.3% | 72.7% | 57.8% | 15.8% | 40.4% | 74.8% | 79.9% | 97.2% |
| CC1CCN(S(=O)(=O)c2ccc(S(=O)(=O)N3CCCC(c4nc5c(nnn5Cc5cccc(Cl)c5)c(=O)[nH]4)C3)cc2)CC1 (stereo not given) | 65.4% | 75.2% | 61.3% | 57.2% | 23.9% | 56% | 33.7% | 64.8% | 64.4% | 91.3% |
| COc1ccc(C(O)c2cc3c(N)c(C(=O)Nc4cccc(Br)c4)sc3nc2C)cc1 (stereo not given) | 21.9% | 3.81% (active) | 45.9% | 24.3% | 0.823% (active) | 24.7% | 9.45% (active) | 11.2% | 15.3% | -25% (active) |
| COc1ccccc1CNc1c2ccccc2nc2ccccc12 | 30.9% | 39.9% | 48.6% | 44.5% | 10.2% | 18.2% | 62.4% | 34.2% | 39.3% | 12.8% |
| CCNCCNc1cc(-c2ccc(C(F)(F)F)cc2)c(C#N)c2nc3ccccc3n12 | -83.7% (active) | -66.1% (active) | -56.2% (active) | -67.7% (active) | -81.4% (active) | -81.2% (active) | -69% (active) | -76.4% (active) | -96.2% (active) | -80.4% (active) |
| O=C(CSc1nnc(-c2cnccn2)n1-c1ccccc1)c1ccc(Cl)cc1 | 108% | 104% | 95.5% | 97.7% | 103% | 81.4% | 95.3% | 91.7% | 95.1% | 99.6% |
| N#C/C(=C\c1c(-c2ccccc2)[nH]c2ccccc12)C(N)=O | 85.4% | 95.1% | 104% | 87.4% | 92.2% | 65.1% | 83.3% | 89.5% | 98.7% | 92.8% |
| CS(=O)(=O)c1ccc(-c2cnn3ccc(-c4cccc(S(=O)(=O)C5CC5)c4)nc23)cc1 | 56.8% | 60.5% | 57.9% | 48.7% | 43.7% | 41.9% | 31.5% | 45% | 61.3% | 64.3% |
| Cc1cccc(/C=C/c2c(C(=O)/C=C/c3ccccc3)c(C)nc3ccccc23)c1 | -57.9% (active) | -16.5% (active) | 9.28% (active) | -48.1% (active) | -71.8% (active) | -1.2% (active) | -58.7% (active) | -34.8% (active) | -55.5% (active) | -61.8% (active) |
| S=c1sc2c(Cl)nc(-c3cccnc3)nc2n1-c1ccccc1 | 17.5% | 85.2% | 61% | 27.8% | 57.4% | 25.3% | -65.8% (active) | 79.9% | 35.4% | 80% |
| c1ccc([P+](c2ccccc2)(c2ccccc2)c2ccc3c4ccc([P+](c5ccccc5)(c5ccccc5)c5ccccc5)c5cccc(c6cccc2c63)c54)cc1 | 8.37% (active) | 15.7% | 17.8% | 14.1% | 4.26% (active) | 9.54% (active) | 6.86% (active) | 11% | 40.7% | 1.4% (active) |
| COc1ccc(C2=Nc3c(N)nc(N)nc3NC(c3cccc(Nc4ccnc5cc(C(F)(F)F)ccc45)c3)C2)cc1 (stereo not given) | 85.8% | 97.2% | 99.6% | 67.8% | 59.3% | 57.3% | 44.9% | 63.1% | 73% | 57.7% |
| C=CCn1c(SCC(=O)Nc2ccc(C(=O)/C=C/c3ccc(Cl)cc3)cc2)nnc1-c1ccc(Br)cc1 | 83.7% | 80.7% | 91.8% | 104% | 83.1% | 87.2% | 60.3% | 65.4% | 89% | 118% |
| COc1ccc2c(c1)N(CCO)C1=C(C(=O)OC1)C2c1cccc(F)c1 (stereo not given) | 25.6% | 45% | 46.5% | 36.9% | 6.1% (active) | 57.4% | 6.05% (active) | 16.1% | 27.9% | -22.6% (active) |
| O=C1/C(=C/c2ccccc2Br)COc2ccc(O)cc21 | 92.5% | 100% | 93.8% | 88.9% | 95.3% | 104% | 31.3% | 86.4% | 73% | 100% |
| COc1ccc(\C=N/N=C(N)/C(N)=N\N=C/c2ccc(OC)cc2)cc1 | 95.6% | 96.1% | 123% | 97.8% | 108% | 92.5% | 87.5% | 113% | 123% | 107% |
| CCCn1cc2c(=O)nc3sc(Cc4ccccc4)c(C)n3c2n1 | 103% | 107% | 98.5% | 102% | 101% | 88.4% | 75% | 83.5% | 99.1% | 109% |
| O=C1NC(=C(Cl)Cl)/C(=N\S(=O)(=O)NCc2ccccc2)N1 | 104% | 99.2% | 99.3% | 102% | 110% | 107% | 81.4% | 94.1% | 100% | 121% |
| N#Cc1c(-c2ccc(Cl)cc2)c(C#N)c2c(C#N)c(N)nn2c1N | 98.1% | 86.8% | 81.7% | 79.5% | 86.9% | 61% | 64.8% | 77.4% | 86.6% | 95.2% |
| O=C(Nc1nc2ccccc2s1)c1ccc(F)cc1 | 89.9% | 92.7% | 92.5% | 106% | 69.2% | 78.7% | 92.2% | 98.4% | 108% | 118% |
